From PubChem BioAssay (NCI)
Compounds without any hit were thinned out: in the full panel of roughly 79,000, 15% have a hit. Active and inactive are the calls of the source. Cut-off read from the data, not from the text of the source: active = growth inhibition above about 70%; inactive = the rest.

Legend:
[1] = NCI Yeast Anticancer Drug Screen. Data for the rad50 strain (AID 155);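 note: 0% = growth of vehicle-only cultures of the same strain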; conditions: S. cerevisiae rad50 strain growth inhibition; at 50.0 µM; hits give high values
Summary of the method: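 Compounds were tested on a yeast strain with an engineered DNA damage repair alteration; the reported value is growth inhibition normalised to vehicle treatment.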

[2] = NCI Yeast Anticancer Drug Screen. Data for the mec2-1 strain (AID 157); conditions: S. cerevisiae mec2-1 strain, at 50.0 µM, hits give high values
Summary of the method: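 Strain: mec2-1 (DNA repair/cell cycle alteration). Compound exposure, then growth measured; inhibition expressed relative to vehicle.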

[3] = NCI Yeast Anticancer Drug Screen. Data for the sgs1 mgt1 strain (AID 161);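 note: 0% = growth of cultures given vehicle only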; conditions: S. cerevisiae sgs1 mgt1 strain, at 50.0 µM, hits give high values
Summary of the method: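 Read-out: growth inhibition vs vehicle controls. Cells: mutant yeast strain deficient in DNA damage repair.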

[4] = NCI Yeast Anticancer Drug Screen. Data for the cln2 rad14 strain (AID 165);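 note: 0% = growth equal to vehicle treated cultures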; conditions: S. cerevisiae cln2 rad14 strain, at 50.0 µM, hits give high values
Summary of the method: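 Compounds are applied to the cln2 rad14 yeast strain, and growth is then compared with that of vehicle-treated cultures to give inhibition.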

[5] = NCI Yeast Anticancer Drug Screen. Data for the bub3 strain (AID 167); conditions: S. cerevisiae bub3 mutant strain, at 50.0 µM, hits give high values
Summary of the method: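 Growth of a checkpoint-deficient yeast mutant is measured after compound exposure. Values represent inhibition relative to vehicle.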

[6] = NCI Yeast Anticancer Drug Screen. Data for the mlh1 rad18 strain (AID 175); conditions: S. cerevisiae mlh1 rad18 strain growth inhibition; at 50.0 µM; hits give high values
Summary of the method: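 Read-out is yeast growth inhibition, calculated against vehicle-only controls. The compound was applied to a strain engineered with DNA damage repair alterations.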

Measured: growth inhibition

CCOC(=O)OCCCc1ccccc1
inactive: [1] -8.95% | [2] -2.95% | [3] -8.8% | [4] -15.4% | [5] -7.55% | [6] -6.8%

NC(CCOCCP(=O)(O)CCOCCC(N)C(=O)O)C(=O)O (stereo not given)
inactive: [1] -42% | [2] -20.8% | [3] -27.1% | [4] -4.5% | [5] -8.95% | [6] -8.75%

O=C1Cc2ccccc2C(O)=C1c1cnccn1
inactive: [1] 6.3% | [2] 11.2% | [3] 19.6% | [4] -1.6% | [5] 0.25% | [6] 5.95%

CC(C)(C)c1ccc(SCC#CCOc2ccc(Cl)cc2)cc1
inactive: [1] -6.2% | [2] 4.2% | [3] -4.8% | [4] -23.6% | [5] -7.3% | [6] -20.4%

O=C1NC(=O)C(c2ccc(Br)c3ccccc23)=C1O
inactive: [1] 9.2% | [2] -4.75% | [3] 3.05% | [4] -44.5% | [5] -5.25% | [6] -6.25%

COC(=O)C(C)(N)Cc1ccc(O)c(C)c1 (stereo not given)
inactive: [1] 3.6% | [2] 10.8% | [3] 0.5% | [4] -10.3% | [5] -4.05% | [6] -9.9%

O=C1NC2OCC(O)C(O1)C2O (stereo not given)
inactive: [1] 3.85% | [2] 1% | [3] -13.3% | [4] 7.75% | [5] -2.25% | [6] 16.3%

O=C(O)C1CC=CCC1C(=O)O (stereo not given)
inactive: [1] 8.5% | [2] -7.45% | [3] -12.4% | [4] -45.9% | [5] 1.4% | [6] 9.95%

COc1ccc(NC(=O)CCc2cc(-c3ccc(O)c(OC)c3)nc(NC#N)n2)cc1
inactive: [1] -8.1% | [2] 9% | [3] -37% | [4] 6% | [5] 27.6% | [6] -28.9%

C(=C\c1ccccc1)/Cn1nc(-c2ccccc2)nc1-c1cnccn1
inactive: [1] -33.1% | [2] -24% | [3] -47% | [4] 10.2% | [5] -39.4% | [6] -29.1%

CC12CCCCC1CC(=O)/C(=C\O)C2 (stereo not given)
inactive: [1] 12.7% | [2] 15.1% | [3] 17.9% | [4] -29.1% | [5] -11.3% | [6] 14%

CCc1ccc(O)c(CN2CCN(Cc3cc(CC)ccc3O)CC2)c1
inactive: [1] -2.85% | [2] -15.7% | [3] 20.5% | [4] -18.4% | [5] -4.8% | [6] 17.1%

CC(C)(C)c1cc2c(O)c(c1)Cc1cc(C(C)(C)C)cc(c1O)Cc1cc(C(C)(C)C)cc(c1O)Cc1cc(C(C)(C)C)cc(c1O)Cc1cc(C(C)(C)C)cc(c1O)Cc1cc(C(C)(C)C)cc(c1O)Cc1cc(C(C)(C)C)cc(c1O)Cc1cc(C(C)(C)C)cc(c1O)C2
inactive: [1] -12.8% | [2] 9.65% | [3] 7.3% | [4] 5.6% | [5] -14% | [6] -15.1%

COCCOC(=O)c1ccccc1C
inactive: [1] 8.7% | [2] 2.35% | [3] 0.3% | [4] -27.6% | [5] 11.8% | [6] 0.55%

CC1=CC(=O)CC2(C)CCC(C(C)CC(=O)CC(C)C)CC12 (stereo not given)
active: [1] 88.8% | [2] 91.3% | [3] 91% | [4] 91.3% | [5] 88.8% | [6] 91.5%

O=C(Nc1ccc(Br)cc1)c1ccccc1
inactive: [1] 14.4% | [2] 20.9% | [3] 0.35% | [4] -31.5% | [5] 0.8% | [6] 22.1%

CCOC(=O)COC(=O)C1C(C(N)=O)N(CC(=O)OCC)CCN1CC(=O)OCC (stereo not given)
inactive: [1] 1.85% | [2] 1.9% | [3] -7.9% | [4] -0.85% | [5] -2.45% | [6] 2.25%

CC(C)NC(=O)CCSCCC(=O)NC(C)C
inactive: [1] 3.6% | [2] -10.7% | [3] -3.75% | [4] -6.8% | [5] -17.9% | [6] 10.1%

C[C@H]1C(=O)CCC2[C@]3(C)CC4OC(=O)C5(CC[C@@]6(C)CCC(C)(C)CC6C45C)C3CC[C@@]21C (stereo not given in full)
inactive: [1] -0.7% | [2] -7.25% | [3] -25.9% | [4] -3.65% | [5] -34.9% | [6] -15%

COc1ccc(/C=C2\N=C(NN)N=C2Cl)cc1
inactive: [1] -8.2% | [2] -30.9% | [3] 4.55% | [4] 23.4% | [5] -0.35% | [6] -13.3%

COC(=O)C1=C(C)N(NC(=O)c2ccccc2)C2(O)CCCC(=O)C12C (stereo not given)
inactive: [1] 20.2% | [2] 2.2% | [3] 17.8% | [4] -29.6% | [5] -6.05% | [6] 23.9%

Nc1ccc2ncc(NCc3ccc(F)cc3)nc2c1
inactive: [1] -4% | [2] -25.9% | [3] -25.6% | [4] 18.1% | [5] 3.4% | [6] 5.15%

O=C1c2ccccc2C(=O)C2C1C(c1ccccc1)N(c1ccccc1)C2c1ccccc1 (stereo not given)
inactive: [1] -16.4% | [2] -1.55% | [3] -7.1% | [4] 5.75% | [5] 2.65% | [6] -3.1%

N#CC(N)=NC1CCC(C2CCC(O)CC2)CC1 (stereo not given)
inactive: [1] 6.65% | [2] 2.4% | [3] -6.25% | [4] -1.3% | [5] 16.1% | [6] 10.7%

O=C(Nc1ccccc1)c1nn(-c2cc(S(=O)(=O)O)c([N+](=O)[O-])cc2Cl)[n+](-c2cc(S(=O)(=O)[O-])c([N+](=O)[O-])cc2Cl)n1
inactive: [1] -4.45% | [2] -3.25% | [3] -25.1% | [4] -26.8% | [5] -23.6% | [6] 2.3%

CCC(=O)[C@@]1(OC(C)=O)CC[C@H]2[C@@H]3CCC4=CC(=O)CC[C@]4(C)[C@H]3CC[C@@]21C
inactive: [1] 28.1% | [2] 17.5% | [3] 30.9% | [4] 36.7% | [5] 26.9% | [6] 16%

N#Cc1cc2c(cc1C#N)SCCSCCCSCCS2
inactive: [1] 1.2% | [2] 5% | [3] 1.05% | [4] 22.4% | [5] 6% | [6] -24.8%

OCC1OC2OC(c3ccccc3)(c3ccc(OCc4ccccc4)nc3OCc3ccccc3)OC2C1O (stereo not given)
inactive: [1] 25.9% | [2] 2.6% | [3] 0.6% | [4] 14.8% | [5] -10.4% | [6] 2.8%

COc1ccc(-c2c(C#N)c(S)n(NS(=O)(=O)c3ccccc3)c(=O)c2C#N)cc1
inactive: [1] 16.8% | [2] 56.7% | [3] 43.7% | [4] -1.5% | [5] 34% | [6] 58%

CC(=O)Nc1cc(F)c(NC(C)=O)c(F)c1
inactive: [1] -2.05% | [2] -1.95% | [3] -18.9% | [4] -15.2% | [5] -9.05% | [6] -10.3%

C/C(CC(=O)N(C(C)C)C(C)C)=N\NC(=O)c1ccncc1
inactive: [1] -3.45% | [2] -12.3% | [3] -18.9% | [4] 18.7% | [5] -10.7% | [6] 13.8%

C=C1C(=O)O[C@H]2C3OC3(C)CC/C=C(/C(=O)OC)[C@@H](OC(C)=O)[C@H](OC(=O)C3(C)OC3C)[C@H]12 (stereo not given in full)
inactive: [1] 12.6% | [2] 31.8% | [3] 13.5% | [4] 22.4% | [5] 5.55% | [6] 8.85%

COc1ccc(C(=O)N=C(N)n2nc(C)cc2C)cc1
inactive: [1] -37.8% | [2] -1.35% | [3] -1% | [4] -16.1% | [5] 31.9% | [6] -0.75%

CC1=C2CC[C@@]3(C)C(=CCC3O)C2(C)CCC1=O (stereo not given in full)
inactive: [1] -1.3% | [2] 11.9% | [3] -7.5% | [4] -34% | [5] -8.9% | [6] -7.6%

COc1cccc(CN(CCc2cccc(OC)c2OC)C(=O)CN2CCOCC2)c1O
inactive: [1] -3.8% | [2] 9.35% | [3] -0.05% | [4] 8.8% | [5] 4.9% | [6] -23.1%

CC(=NNC(=S)Nc1cccc(C)c1)c1cccc(C(C)=NNC(=S)Nc2cccc(C)c2)n1
inactive: [1] 37.4% | [2] 41.2% | [3] 62.6% | [4] 29.1% | [5] 35.4% | [6] 47.2%

Oc1ccccc1CNc1ncc(Cl)cc1Cl
inactive: [1] 24.9% | [2] 16% | [3] 26.8% | [4] -5.15% | [5] 39.1% | [6] 19.4%

Cc1cccc(NC(=O)c2cccc(C(=O)Nc3cccc(C)c3C)c2)c1C
inactive: [1] -12.4% | [2] 0.6% | [3] 17.6% | [4] -15.9% | [5] 5.2% | [6] -21.9%

CC1CN1C(=O)Nc1cccc2c(NC(=O)N3CC3C)cccc12 (stereo not given)
inactive: [1] -21.9% | [2] -12.4% | [3] -8.85% | [4] -15.8% | [5] 22.4% | [6] -2.45%

CCCNC(C#N)c1ccc(C(C#N)NCCC)cc1 (stereo not given)
inactive: [1] -4.6% | [2] -10.4% | [3] -12.6% | [4] -5.9% | [5] -23.8% | [6] -7.8%
